Results filed as inconclusive are left out. Active and inactive are the calls of the source. The call rests on the fitted dose curve; in most records, active means well fitted curve in the direction sought with a large enough effect; inconclusive means small, poorly fitted or top-dose-only effect, or another doubt; inactive means no such curve, though single readings can be large; an effect the other way counts as inactive or inconclusive.
What was measured:
[1] = qHTS of pediatric cancer cell lines to identify multiple opportunities for drug repurposing: Primary screen for U-2 OS cells (AID 1347096); further: nearly all actives have a fitted effect of over 50% in size
How it was run: (§1)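 Cells (500-1,000/well) rested 5 h, then received compounds for 48 h; metabolically active cells were measured by CellTiter-Glo luminescence. Final concentrations spanned up to 46 µM (MIPE, 11-point) or 0.59 nM-46 µM (NPC, 8-point) in primary screens, 11-point in follow-ups.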

[2] = qHTS of pediatric cancer cell lines to identify multiple opportunities for drug repurposing: Primary screen for Saos-2 cells (AID 1347097); further: nearly all actives have a fitted effect of over 40% in size
How it was run: (§2)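 Plated cells (500-1,000 per well, growth media) were allowed to settle for 5 hours, treated with compound dilutions for 48 hours, then lysed with CellTiter-Glo for 15 min at room temperature before luminescence reading.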

[3] = qHTS of pediatric cancer cell lines to identify multiple opportunities for drug repurposing: Primary screen for SK-N-SH cells (AID 1347098); further: nearly all actives have a fitted effect of over 65% in size
How it was run: as §1

[4] = qHTS of pediatric cancer cell lines to identify multiple opportunities for drug repurposing: Primary screen for NB1643 cells (AID 1347099); further: nearly all actives have a fitted effect of over 50% in size
How it was run: as §2

[5] = qHTS of pediatric cancer cell lines to identify multiple opportunities for drug repurposing: Primary screen for LAN-5 cells (AID 1347100)
How it was run: as §1

[6] = qHTS of pediatric cancer cell lines to identify multiple opportunities for drug repurposing: Primary screen for BT-12 cells (AID 1347101); further: nearly all actives have a fitted effect of over 25% in size
How it was run: as §1

[7] = qHTS of pediatric cancer cell lines to identify multiple opportunities for drug repurposing: Primary screen for Rh18 cells (AID 1347102); further: nearly all actives have a fitted effect of over 65% in size
How it was run: as §1

[8] = qHTS of pediatric cancer cell lines to identify multiple opportunities for drug repurposing: Primary screen for OHS-50 cells (AID 1347103); further: nearly all actives have a fitted effect of over 40% in size
How it was run: as §1

[9] = qHTS of pediatric cancer cell lines to identify multiple opportunities for drug repurposing: Primary screen for MG 63 (6-TG R) cells (AID 1347105); further: nearly all actives have a fitted effect of over 50% in size
How it was run: as §2

[10] = qHTS of pediatric cancer cell lines to identify multiple opportunities for drug repurposing: Primary screen for Rh30 cells (AID 1347107); further: nearly all actives have a fitted effect of over 75% in size
How it was run: as §1

[11] = qHTS of pediatric cancer cell lines to identify multiple opportunities for drug repurposing: Primary screen for Rh41 cells (AID 1347108); further: nearly all actives have a fitted effect of over 70% in size
How it was run: as §2

[12] = qHTS of pediatric cancer cell lines to identify multiple opportunities for drug repurposing: Confirmatory screen for NB1643 cells (AID 1347109); further: nearly all actives have a fitted effect of over 45% in size
How it was run: as §1

[13] = qHTS of pediatric cancer cell lines to identify multiple opportunities for drug repurposing: Confirmatory screen for A673 cells (AID 1347110);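 further: cells exposed to compound for 48 h before the viability read; nearly all actives have a fitted effect of over 65% in size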
How it was run: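 Cells plated at 500-1,000/well were treated five hours later with multi-point dilutions up to 46 µM final. After two days, CellTiter-Glo was added and luminescence read.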

[14] = qHTS of pediatric cancer cell lines to identify multiple opportunities for drug repurposing: Confirmatory screen for SK-N-MC cells (AID 1347111);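 further: cells exposed to compound for 48 h before the readout; nearly all actives have a fitted effect of over 70% in size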
How it was run: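 Seed 500-1,000 cells/well; rest 5 h at 37 degrees C. Pin-transfer compounds, 11-point titration. Incubate 48 h. Add CellTiter-Glo, 15 min RT, read luminescence.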

[15] = qHTS of pediatric cancer cell lines to identify multiple opportunities for drug repurposing: Confirmatory screen for BT-12 cells (AID 1347112); further: nearly all actives have a fitted effect of over 55% in size
How it was run: as §1

[16] = qHTS of pediatric cancer cell lines to identify multiple opportunities for drug repurposing: Confirmatory screen for LAN-5 cells (AID 1347113); further: nearly all actives have a fitted effect of over 65% in size
How it was run: as §1

[17] = qHTS of pediatric cancer cell lines to identify multiple opportunities for drug repurposing: Confirmatory screen for DAOY cells (AID 1347114); further: nearly all actives have a fitted effect of over 65% in size
How it was run: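 Viability measured as metabolically active cells via CellTiter-Glo luminescence following 48 hours of compound exposure, 11-point dilutions in confirmatory testing. 500-1,000 cells/well plated 5 hours before dosing; controls were DMSO and 2.3 µM bortezomib.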

[18] = qHTS of pediatric cancer cell lines to identify multiple opportunities for drug repurposing: Confirmatory screen for NB-EBc1 cells (AID 1347115);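 further: cells exposed to compound for 48 h before the viability read; nearly all actives have a fitted effect of over 45% in size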
How it was run: as §1

[19] = qHTS of pediatric cancer cell lines to identify multiple opportunities for drug repurposing: Primary screen for RD cells (AID 1347104); further: nearly all actives have a fitted effect of over 55% in size
How it was run: as §2

[20] = qHTS of pediatric cancer cell lines to identify multiple opportunities for drug repurposing: Primary screen for control Hh wild type fibroblast cells (AID 1347106); further: nearly all actives have a fitted effect of over 55% in size
How it was run: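 Cells (500-1,000/well) in growth media were settled 5 h at 37 degrees C, then given compounds for 48 h. Viability was read as CellTiter-Glo luminescence. Primary runs used MIPE at 11 points (0.78 nM-46 µM) and NPC at 8 points (0.59 nM-46 µM); follow-ups used 11 points.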
Potency means the concentration at half of the fitted maximal effect.

Row | SMILES | Potency [1] | Potency [2] | Potency [3] | Potency [4] | Potency [5] | Potency [6] | Potency [7] | Potency [8] | Potency [9] | Potency [10] | Potency [11] | Potency [12] | Potency [13] | Potency [14] | Potency [15] | Potency [16] | Potency [17] | Potency [18] | Potency [19] | Potency [20]
1 | CN(C)Cc1c(C(=O)NCCOc2ccc(C(=O)NO)cc2)oc2ccccc12 | 2.96 µM (active) | 2.96 µM (active) | 2.41 µM (active) | 0.935 µM (active) | 0.469 µM (active) | 3.85 µM (active) | 0.59 µM (active) | 0.769 µM (active) | 3.72 µM (active) | 4.69 µM (active) | 1.48 µM (active) | 0.465 µM (active) | 1.31 µM (active) | 0.585 µM (active) | 8.27 µM (active) | 0.928 µM (active) | 2.61 µM (active) | 1.85 µM (active) | – | –
2 | COC(=O)Nc1ccc(-c2nc(N3CCOCC3)c3cnn(C4CCN(Cc5cccnc5)CC4)c3n2)cc1 | inactive | 0.833 µM (active) | 21.5 µM (active) | inactive | 14.8 µM (active) | 1.09 µM (active) | 0.935 µM (active) | 0.109 µM (active) | 0.235 µM (active) | – | 0.132 µM (active) | inactive | 1.31 µM (active) | 1.04 µM (active) | – | – | – | – | 1.32 µM (active) | –
3 | CC[C@@]1(O)C(=O)OCc2c1cc1n(c2=O)Cc2cc3cc(O)ccc3nc2-1 | inactive | 0.0662 µM (active) | 0.429 µM (active) | 0.059 µM (active) | 0.0132 µM (active) | 0.385 µM (active) | 0.418 µM (active) | 0.0343 µM (active) | 0.0935 µM (active) | – | 0.469 µM (active) | 0.0737 µM (active) | 0.0465 µM (active) | 0.0131 µM (active) | 0.827 µM (active) | 0.0414 µM (active) | 0.657 µM (active) | 0.0165 µM (active) | 1.32 µM (active) | –
4 | c1ccc2c(CCNc3ccc(Nc4ccncc4)cc3)c[nH]c2c1 | inactive | 14.8 µM (active) | 19.2 µM (active) | 5.26 µM (active) | 4.18 µM (active) | 21.7 µM (active) | 18.7 µM (active) | 6.85 µM (active) | – | – | 18.7 µM (active) | – | – | – | – | – | – | – | 26.4 µM (active) | inactive
5 | CC1COC2(CCN(c3nc(=O)c4cc(C(F)(F)F)cc([N+](=O)[O-])c4s3)CC2)O1 (configuration not stated) | inactive | inactive | inactive | inactive | inactive | inactive | inactive | – | inactive | inactive | inactive | – | – | – | – | – | – | – | inactive | inactive
6 | O=C(NCCCNc1nc(Nc2cccc(NC(=O)N3CCCC3)c2)ncc1I)c1cccs1 | inactive | 3.32 µM (active) | 17.1 µM (active) | 11.8 µM (active) | 0.833 µM (active) | 24.3 µM (active) | 14.8 µM (active) | 24.3 µM (active) | 3.72 µM (active) | – | 18.7 µM (active) | – | – | – | – | – | – | – | – | –
7 | CC[C@@H]1C(=O)N(C)c2cnc(Nc3ccc(C(=O)NC4CCC(N5CCN(CC6CC6)CC5)CC4)cc3OC)nc2N1C(C)C (some centres not stated) | 11.8 µM (active) | 0.526 µM (active) | 0.607 µM (active) | 0.469 µM (active) | 0.0526 µM (active) | 6.11 µM (active) | 6.62 µM (active) | 0.122 µM (active) | 11.8 µM (active) | 16.6 µM (active) | 2.35 µM (active) | inactive | – | – | inactive | inactive | inactive | inactive | 0.187 µM (active) | –
8 | Nc1ccc(C(=O)c2cc3c(ccc4ccccc43)[nH]2)cc1 | inactive | 2.35 µM (active) | 7.64 µM (active) | 16.6 µM (active) | 0.833 µM (active) | 9.68 µM (active) | inactive | 10.9 µM (active) | – | inactive | 4.69 µM (active) | – | – | – | – | – | – | – | 5.9 µM (active) | inactive
9 | O=C(C=Cc1c(C(=O)O)[nH]c2cc(Cl)cc(Cl)c12)Nc1ccccc1 | inactive | inactive | inactive | inactive | inactive | inactive | inactive | inactive | inactive | inactive | inactive | – | – | – | – | – | – | – | – | inactive
10 | CC[C@@H]1C(=O)N(C)c2cnc(Nc3ccc(C(=O)NC4CCN(C)CC4)cc3OC)nc2N1C1CCCC1 | 14.8 µM (active) | 0.0469 µM (active) | 2.41 µM (active) | 1.32 µM (active) | 0.0332 µM (active) | 0.172 µM (active) | 5.9 µM (active) | – | – | – | – | 3.29 µM (active) | 0.0369 µM (active) | 0.0465 µM (active) | 16.5 µM (active) | 5.22 µM (active) | – | 3.29 µM (active) | 0.059 µM (active) | 23.5 µM (active)
11 | COCCn1c2c([n+](Cc3cnccn3)c1C)C(=O)c1ccccc1C2=O | 0.118 µM (active) | 0.0372 µM (active) | 0.482 µM (active) | 0.209 µM (active) | 0.0047 µM (active) | 0.0343 µM (active) | 0.0332 µM (active) | – | 0.187 µM (active) | 0.0148 µM (active) | 0.0469 µM (active) | 0.208 µM (active) | 0.0165 µM (active) | 0.0093 µM (active) | 0.0093 µM (active) | 0.0059 µM (active) | 0.0414 µM (active) | 1.04 µM (active) | 0.0118 µM (active) | –

Reference: PubChem BioAssay (NCATS)
